Rows were chosen to be rich in hits. Some 15% of all compounds tested hit in one or more screens of this group.
HCV inhibitor = blocks hepatitis C virus; Huh7.5.1 HCVcc-Cre infection, luciferase reporter, 44 h; Potency, µM (top dose mostly 41.8 µM), without a hit: at the top dose activity change, negative = inhibition, most hits filed as inhibitors; 3.4% of 340,000 active; further: potency means the concentration at half of the fitted maximal effect; on the % scale 0 is the no-effect control and ±100 the full control effect
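Cells seeded at 1,000/well and cultured 4 h, then compounds added followed by HCVcc-Cre virus (~0.5 moi). After 44 h further culture, luciferase substrate was added, plates held 15 min at room temperature, and luminescence read for 15 sec.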
Pf growth 96h = inhibits malaria parasite growth, 96 h; P. falciparum luciferase reporter growth, 96 h; Potency, µM (titrated, usually from 28.7 µM), without a hit: at the top dose activity change, negative = inhibition, hits mostly inhibitors; 6.9% of 320,000 active; AID 504834; further: potency means the concentration at half of the fitted maximal effect; on the % scale 0 is the no-effect control and ±100 the full control effect
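Parasite growth measured via integrated firefly luciferase reporter in P. falciparum. Infected erythrocytes at 2% hematocrit, 0.05% parasitemia final were treated 96 hours at 37 C under 5% CO2, and luminescence was read.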
Pf growth 48h = inhibits P. falciparum growth in the first generation, 48 h | 5.9% of 310,000 active | AID 504832 | Potency, µM (doses to about 28.7 µM), without a hit: at the highest dose activity change, negative = inhibition, usual class: inhibitors | P. falciparum luciferase growth in erythrocytes, 48 h; further: potency means the concentration at half of the fitted maximal effect; on the % scale 0 is the no-effect control and ±100 the full control effect
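Here the parasites carry a stable luciferase gene and grow inside erythrocytes in Albumax-based RPMI medium with compound for one erythrocytic cycle. Activity is scored as loss of luminescent signal.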
HCMV antiviral = human cytomegalovirus inhibition. 4.5% of 410,000 active. HFF cells, HCMV-luciferase reporter, 72 h; active compounds read low. activity change, negative = inhibition, % at 57.5 µM; in the data active means activity change below about -60%; inconclusive means no clear call, values can overlap the other calls; inactive means above about -39%; further: on the % scale 0 is the no-effect control and ±100 the full control effect
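Luciferase read-out from HCMV-luciferase-infected HFFs (MOI 1 PFU/cell) 72 h post infection at 37C; compounds added after 16 h cell attachment; activity normalized between buffer-only basal and Salinomycin (10uM) inhibitor controls.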
Sm TGR block = inhibitors of Schistosoma mansoni thioredoxin glutathione reductase. Q962Y6. purified TGR, DTNB reduction, TNB absorbance 405 nm. Potency, µM (doses to about 114 µM), for inactives: top-dose activity change, negative = inhibition, hits mostly inhibitors. 3% of 360,000 active; further: potency means the concentration at half of the fitted maximal effect; on the % scale 0 is the no-effect control and ±100 the full control effect; nearly all actives have a fitted effect of over 60% in size
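First, TGR (20 nM dispensed) and NADPH were mixed with compound. Second, a 15 min room-temperature incubation followed. Third, further NADPH and then DTNB were added to start the reaction. Finally, TNB absorbance was monitored kinetically.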
SARS PLpro yeast = inhibitors of SARS-CoV papain-like protease in yeast. S. cerevisiae expressing SARS-CoV PLpro, growth rescue. Potency, µM (series often up to 32.9 µM), without a hit: at the top dose activity, positive = growth rescue, usual class: activators. 0.19% of 330,000 active. AID 485353; calls by dose curve; further: potency means the concentration at half of the fitted maximal effect; 0% is about no effect; nearly all actives have a fitted effect of over 55% in size
* marks the source's active call; other numbers are inactive results; i = inactive; ? = inconclusive; . = not tested or not shown; ! = a repeat was not active. Unless noted, the call rests on the fitted dose curve; in most records, active means well fitted curve in the direction sought with a large enough effect; inconclusive means small, poorly fitted or top-dose-only effect, or another doubt; inactive means no such curve, though single readings can be large; an effect the other way counts as inactive or inconclusive.

SMILES	HCV inhibitor	Pf growth 96h	Pf growth 48h	HCMV antiviral	Sm TGR block	SARS PLpro yeast
COC1/C=C/C=C(\C)Cc2cc(O)c(Cl)c(c2)N(C)C(=O)CC(OC(=O)C(C)C)C2(C)OC2C(C)C2CC1(O)NC(=O)O2 (stereo not drawn)	15.9%	.	.	-90.6*	.	.
CN1CCC(CO)(Cc2ccccc2)CC1	15.9%	3.7µM*	35.1%	-36.8	0.9%	-0.3%
O=C(O)C(Cc1ccccc1)N1C(=O)/C(=C/C=C/c2ccco2)SC1=S (stereo not drawn)	33.9%	71.7%	41.9%	-23.1	6.31µM*	-2.0%
CCC1c2ccc(C)n2CCN1C(=O)Nc1ccc(F)cc1 (stereo not drawn)	14.8%	-1.7%	.	-6.2	10µM*	-2.6%
O=C(Nc1ccccc1F)Nc1cccnc1Cl	-7.0%	.	.	2.5	.	.
Cc1c(CCOC(=O)C23CC4CC(CC(C)(C4)C2)C3)sc[n+]1Cc1ccccc1	-1.6%	11.7µM*	3.29µM*	17.3	-15.0%	-17.6%
O=C(O)CCN1C(=O)/C(=C/c2ccc(-c3nc4ccccc4s3)o2)SC1=S	8.6%	84.7%	10.8%	49.5	-32.2%	-4.1%
Cc1noc(C)c1C(=O)Nc1nc(-c2ccc([N+](=O)[O-])cc2)cs1	?	8.9%	-28.8%	-61.7*	1.3%	3.6%
CCOc1cc2[nH]c(=S)n(Cc3ccc(C(=O)NCCN(CC)CC)cc3)c(=O)c2cc1OCC	?	-22.1%	2.62µM*	-20.3	12.0%	-2.9%
COc1cc(C2c3cc4c(cc3OC(Nc3ccc(C(=O)O)cc3)C2C)OCO4)cc(OC)c1OC (stereo not drawn)	12.0%	.	.	-60.1*	.	.
COCCCNC(=O)c1c(N)n(-c2ccccc2)c2nc3ccccc3nc12	12.6µM*	?	?	-23.9	-15.7%	-1.2%
CN(C)CCCN(C(=O)c1ccc(S(=O)(=O)N(C)C)cc1)c1nc2cc3c(cc2s1)OCO3	-26.4%	17.9%	?	-15.1	-3.4%	-0.8%
Cc1cccc(C)c1NC(=O)CSc1nc(C2CC2)nc2ccccc12	-7.0%	-6.9%	-0.8%	-7.5	-8.8%	1.2%
O=C(CSc1n[nH]c(=O)[nH]c1=O)c1cccc([N+](=O)[O-])c1	6.8%	191.3%	19.6%	?	-22.2%	0.6%
CCC(CC)C(=O)N(C)c1c(C)nc2c(OCCOc3ccc(F)cc3)cccn12	.	.	.	-92.1*	.	.
O=C1NC(=S)N/C1=C/c1cc([N+](=O)[O-])ccc1O	-20.1%	28.2%	.	14.9	-23.0%	6.6%
O=C1c2c(O)ccc(O)c2C(=O)c2c(NCCNCCO)ccc(NCCNCCO)c21	1.12µM*	0.928µM*	0.828µM*	-98.4*	-9.5%	.
CCOC1=CC2=C(C(=O)C(Cl)=CC2=O)[C@@H]2CN(S(=O)(=O)c3ccc(C)cc3)[C@@H](c3ccccc3)[C@H]12	.	.	.	1.0	.	.
O=c1cc(CN2CCOCC2)c2ccc(O)c(O)c2o1	2.6%	-5.8%	-3.6%	32.1	-7.3%	0.1%
CCc1ccccc1Oc1ccc(S(=O)(=O)N2CCN(C)CC2)cn1	-17.5%	35.1%	61.5%	10.7	5.3%	-1.3%
CCOC(=O)N1CCC(NC(=O)c2cc(C(=O)NC3CCN(Cc4ccccc4)CC3)ccc2CO)CC1	10.2%	10.4µM*	16.0%	?	-13.8%	1.7%
O=C1C(Cl)=C(N2CCOCC2)C(=O)N1c1cccc(Cl)c1	6.3%	-5.7%	?	-1.0	?	-3.3%
O=C(c1ccc(Oc2cc(Cl)cc(Cl)c2)o1)N1CCCCC1	-17.9%	25.5%	18.4%	49.5	-16.3%	-0.8%
Cc1nc(S(=O)(=O)NC2CCCCC2)c(C#N)c(C)c1Cl	-24.0%	6.0%	-16.9%	?	-16.9%	-1.6%
O=C(NCC(O)CN1CCOCC1)c1ccc([N+](=O)[O-])cc1 (stereo not drawn)	15.5%	25.8%	2.4%	10.5	-9.3%	8.7%
SMILES	HCV inhibitor	Pf growth 96h	Pf growth 48h	HCMV antiviral	Sm TGR block	SARS PLpro yeast
CC(/C=N\NC(=O)Cn1c(C)nc2ccccc21)=C\c1ccccc1	?	31.8%	15.8%	-85.8*	-22.1%	1.2%
CSc1ccc(C(=O)C2CCCN(Cc3cccnc3)C2)cc1 (stereo not drawn)	?	?	?	-62.0*	3.0%	-0.1%
CCOc1ccc(/C=N/NC(=O)c2cc3c(OC)cc(OC)cc3[nH]2)cc1OC	?	0.928µM*	1.65µM*	-3.8	9.3%	-0.1%
CCc1ccc(NC(=O)CSc2nc3nc(C)cc(C)n3n2)cc1	?	?	7.8%	?	-10.1%	-0.1%
Cc1cc(-c2ccccc2)nc2cc(C(=O)NCc3ccco3)nn12	?	-13.8%	18.5%	19.5	31.6µM*	1.5%
Cc1ccccc1NC(=O)Cc1nc(COC(=O)c2cccc(O)c2)cs1	?	-47.6%	?	82.5	-2.5%	1.0%
O=S(=O)(/N=C(/c1ccccc1)N1CCCCC1)c1ccccc1	7.1%	?	36.5%	-32.2	0.9%	6.4%
O=c1[nH]c2cc3c(cc2cc1CN(CCCO)Cc1nnnn1Cc1ccc(F)cc1)OCO3	4.1%	0.0%	13.2%	-1.4	0.0%	-3.1%
COc1ccc(-c2cncnc2N)cc1OC	.	.	.	-17.5	.	.
CCOc1ccc(CNC(=O)c2ccc3c(c2)nc2n3CCC(C)C2)cc1OC (stereo not drawn)	.	.	.	?	-1.3%	.
CCOC(=O)CSc1cc(C)c(C#N)c2nc3ccccc3n12	21.8%	24.0%	10.7%	-15.3	2.51µM*	-0.1%
CC(C)C(N)c1csc(NC(=O)Nc2ccc(OC(F)(F)F)cc2)n1 (stereo not drawn)	.	.	.	-31.9	.	.
O=Cc1cccn1-c1nccc(-c2ccco2)n1	-1.6%	0.0%	i	-7.8	-34.3%	-3.7%
Cc1csc2c(N3CCN(S(=O)(=O)c4ccc(Cl)cc4)CC3)ncnc12	13.6%	0.0%	-0.2%	24.1	-0.9%	-0.3%
Nc1nnc(SCC(=O)Nc2cccc(S(N)(=O)=O)c2)s1	17.4%	19.2%	8.0%	-25.8	-1.9%	-0.7%
Cc1ccc2c(c1)N(C(=O)N1CCC(C(=O)NCCC3=CCCCC3)CC1)CC(C)O2 (stereo not drawn)	.	.	.	3.2	2.1%	.
C[C@H](CO)N1C[C@H](C)[C@@H](CN(C)S(=O)(=O)c2ccc(F)cc2)Oc2ccc(NC(=O)Nc3ccc(C(F)(F)F)cc3)cc2C1=O	31.6µM*	.	.	-15.4	.	-0.4%
O=C(COc1ccc2ccccc2c1)Nc1ccncc1	?	?	1.4%	-99.7*	14.0%	-3.4%
COc1ccc(NC(=S)Nc2cccnc2)c(OC)c1	5.8%	14.7µM*	13.5%	-34.2	?	-0.5%
O=C(c1ccc(S(=O)(=O)NCc2ccco2)cc1)N1CCN(Cc2ccc3c(c2)OCO3)CC1	?	-8.1%	-5.2%	-68.4*	-0.9%	4.1%
Cc1ccc2nc(-c3ccccn3)cc(C(=O)NC3CCN(C)CC3)c2c1	2.0%	.	-11.4%	109.7	5.3%	-1.4%

Screens: PubChem, National Center for Advancing Translational Sciences (NCATS)
